One may read the AC50 as the concentration giving half of the maximal activity seen.

Active and inactive are the calls of the source. The calls were made as follows: active = hit-call score of the fitted dose curve at least 0.9, where 1 is the maximum; inactive = score below 0.9.

The assay is described as follows: ATG_GRE_CIS: Attagene CIS-FACTORIAL HepG2 Assay for human Glucocorticoid Response Elements (GRE) (AID 2282947). The following applies: HepG2 GRE cis-reporter, Attagene multiplex mRNA; actives raise or lower the signal. The protocol:
ATG_CIS is a cell-based, multiplexed-readout assay that uses HepG2, a human liver cell line, with measurements taken at 24 hours after chemical dosing in a 24-well plate.ATG_GRE_CIS is one of 52 assay component(s) measured or calculated from the ATG_CIS assay. It is designed to make measurements of mRNA induction, a form of inducible reporter, as detected with fluorescence intensity signals by Reverse transcription polymerase chain reaction (RT-PCR) and Capillary electrophoresis technology.Data from the assay component ATG_GRE_CIS was analyzed into 1 assay endpoint. This assay endpoint, ATG_GRE_CIS, was analyzed with bidirectional fitting relative to DMSO as the negative control and baseline of activity. Using a type of inducible reporter, measures of mRNA for gain or loss-of-signal activity can be used to understand the reporter gene at the transcription factor-level as they relate to the gene NR3C1. Furthermore, this assay endpoint can be referred to as a primary readout, because this assay has produced multiple assay endpoints where this one serves a reporter gene function. To generalize the intended target to other relatable targets, this assay endpoint is annotated to the nuclear receptor intended target family, where the subfamily is steroidal.
Human liver HepG2 cells are transiently transfected with multiple reporter transcription units (MRTUs) in 6-well plates using FuGene 6 reagent (Roche; 3 ml FuGene/1 mg DNA). The MRTU constructs are regulated by a cis-regulating element (promoter). […] A major difference between the CIS and TRANS system is that in CIS activities of endogenous TFs are measured, whereas the TRANS assay evaluates changes in activities of exogenous, chimeric NR-Gal4 proteins. […] At the end of 24 hour incubation, total RNA was isolated using TriZol reagent (Invitrogen). The isolated RNA is then reverse-transcribed using oligo(dT) primer and Mo-MLV reverse transcriptase (Invitrogen) with DNAse I (Ambion) treatment for 30 min. The one-tenth of the produced cDNA was amplified by PCR using Taq DNA polymerase (Invitrogen) and two reporter sequence-specific primers. The PCR products were fluorescently labeled by primer extension with 6-arboxyfluorescein (6-FAM) 5'-labeled reporter sequence-specific primer (2 min at 95 C, 20 s at 68 C and 10 min at 72 C) and these products were digested with 5U of HpaI (New England Biolabs) for 2h at 37 C. The fragments were purified using Qiaquick PCR columns (Qiagen), analyzed on an ABI 3130xL genetic analyzer (Applied Biosystems) with peak positions identified by using a set of X-rhodamine (ROX)-labeled MapMarker1000 molecular weight standards (BioVentures). The raw capillary electrophoresis data was processed using Attagraph software (Attagene).
On to `O=C1c2ccccc2C(=O)c2c(Cl)cccc21`, for which the call was inactive.

On to `CCCCCC/C=C/CCCCCCCC(=O)O`, for which the compound was called inactive.

Consider `OCCC(O)CO` (stereo not given), for which the compound was called inactive.

With `NC(=O)C(F)(F)C(F)(F)C(F)(F)C(F)F`, the call was inactive.

On to `CC(=O)C=O`, for which the outcome was inactive.

`O=C(c1ccccc1)c1ccc(O)cc1O`: the compound was classed as inactive.

`OCCCCC(F)(F)C(F)(F)C(F)(F)C(F)(F)F`: the compound was called inactive.

For the compound `O=C(Cl)C(F)(F)C(F)(F)C(F)(F)C(F)(F)C(F)(F)C(F)(F)C(F)(F)F`, the call was inactive.

Take `NCC(F)(F)C(F)(F)C(F)(F)C(F)(F)C(F)(F)C(F)(F)F`: the result was inactive.

Turning to `CSc1ccc(Cl)cc1`, the outcome was inactive.

Take `C[Si](C)O[Si](C)C`: the outcome was inactive.

As for `CCN(CC)c1ccc(C=O)c(O)c1`, the result was inactive.

Regarding `C=C(C)CCCC`, the outcome was inactive.

For `Cc1ccc(O)c(-n2nc3ccccc3n2)c1`, the outcome was inactive.

With `CCCCCCCCCCCC(=O)Cl`, the compound was called inactive.

Regarding `Oc1ccc2c(c1)CCC2`, the compound was classed as inactive.

For the compound `CCC(Cc1c(I)cc(I)c(N)c1I)C(=O)O` (stereo not given), the compound was classed as inactive.

On to `Cc1ccc(O)cn1`, for which the compound was called inactive.

For `CCOC(C=C(C)CCC=C(C)C)OCC`, the call was inactive.

As for `CCCCCCCC/C=C\CCCCCCCC(=O)OCC(O)CO` (stereo not given), the call was inactive.

Consider `O=C(O)C(F)(F)C(F)(F)C(F)(F)C(F)(F)C(F)(F)C(F)(F)C(F)F`, for which the compound was classed as inactive.

For `CCCCCCCCCCCCCC[P+](CCCC)(CCCC)CCCC`, the result was inactive.

For the compound `OCC(F)(F)C(F)(F)C(F)(F)C(F)(F)C(F)(F)C(F)(F)C(F)(F)C(F)(F)CO`, the outcome was inactive.

For `NS(=O)(=O)C(F)(F)C(F)(F)C(F)(F)C(F)(F)C(F)(F)C(F)(F)F`, the compound was classed as inactive.

As for `CCN(CCO)S(=O)(=O)C(F)(F)C(F)(F)C(F)(F)C(F)(F)C(F)(F)C(F)(F)C(F)(F)C(F)(F)F`, the outcome was inactive.

Turning to `CCN=C1C=CC(=C(c2ccc(N(CC)CC)cc2)c2ccc(N(CC)CC)cc2)c2ccccc21`, the compound was classed as inactive.

On to `O=C(O)CCC(F)(F)C(F)(F)C(F)(F)C(F)(F)C(F)(F)C(F)(F)C(F)(F)F`, for which the compound was called inactive.

`CCCCCCCCCCCCC[N+](C)(C)Cc1ccccc1`: the compound was classed as inactive.

As to `CCc1cc(Cc2cc(CC)c(N)c(CC)c2)cc(CC)c1N`, the outcome was inactive.

For `CC(=O)CCC(C)C`, the outcome was inactive.

For `OC(O)C(F)(F)C(F)(F)F`, the call was inactive.

Take `Cc1ccc(S(=O)(=O)C(I)I)cc1`: the half-maximal activity concentration (AC50) was 3.45 µM (active).

As to `CC1=CCC2C(=O)OC(=O)C2C1` (stereo not given), the compound was called inactive.

Turning to `Cc1cccc(C)n1`, the call was inactive.

With `O=C(O)CCC(F)(F)C(F)(F)C(F)(F)F`, the outcome was inactive.

Consider `Cc1cc(=O)[nH]c(C(C)C)n1`, for which the compound was called inactive.

With `NC(=O)C(F)(F)C(F)(F)C(F)(F)C(F)(F)C(F)(F)C(F)(F)C(F)(F)F`, the call was inactive.

Turning to `OCCCC(F)(F)C(F)(F)C(F)(F)C(F)(F)C(F)(F)C(F)(F)C(F)(F)C(F)(F)F`, the result was inactive.

Consider `O=C(F)C1(F)C(F)(F)C(F)(F)C(F)(F)C(F)(F)C1(F)F`, for which the compound was classed as inactive.

In the case of `CC(C)(C)C(=O)C1C(=O)c2ccccc2C1=O`, the call was inactive.

Values taken from PubChem BioAssay (EPA / NIEHS).
